Shown are actives, neighbours in structure and some others; about 11% of the full set was active somewhere.
Pf growth 96h: P. falciparum growth inhibition at 96 hours | AID 504834 | Potency, µM (highest dose often 28.7 µM), for inactives: at the top dose activity change, negative = inhibition, most hits filed as inhibitors | P. falciparum luciferase reporter growth, 96 h | 320,000 compounds, 6.9% hits
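Plates of compound plus infected erythrocytes (2% hematocrit, 0.05% parasitemia final) incubate 96 hours, 37 C, 5% CO2. Detection reagent added; reduced luminescence from the parasites' luciferase reporter flags inhibition.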
Pf growth 48h: inhibits P. falciparum growth in the first generation, 48 h; Potency, µM (top dose mostly 28.7 µM), without a hit: at the top dose activity change, negative = inhibition, hits mostly inhibitors; P. falciparum luciferase growth in erythrocytes, 48 h; AID 504832; 310,000 compounds, 5.9% hits
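Compounds are pin-transferred into medium, infected erythrocytes (2% hematocrit, 0.1% parasitemia final) are added, and plates sit one parasite generation at 37 C in 5% CO2. Detection reagent is then added and luminescence measured.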
HCV inh: inhibitors of hepatitis C virus infection. Huh7.5.1 HCVcc-Cre infection, luciferase reporter, 44 h. Potency, µM (doses to about 41.8 µM), for the others: at the highest dose activity change, negative = inhibition, hits mostly inhibitors. 340,000 compounds, 3.4% hits. AID 651820
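Reporter virus HCVcc-Cre (~0.5 moi) infects cells exposed to compound; seeding density 1,000 cells/well with 4 h settling beforehand. Luminescence, 15 sec read, taken 44 h post-infection following a 15 min RT substrate incubation.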
AMA1-RON2 inh: disrupts binding of P. falciparum AMA1 to RON2 | AlphaScreen AMA1-biotinylated RON2 peptide binding | Potency, µM (top dose mostly 58.2 µM), inactives show top-dose activity change, negative = inhibition, hits mostly inhibitors | 360,000 compounds, 0.2% hits | AID 720542;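 note: 0% = vehicle wells and -100% = peptide control; nearly all actives have a fitted effect of over 45% in size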
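AMA1 (3D7) with his tag at 25 nM final met compounds first, then biotinylated RON2 peptide at 25 nM; detection used donor plus acceptor beads, 10 µg/mL apiece, read by AlphaScreen after 30 min at room temperature.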
* hit, by the source's call; i = inactive; ? = inconclusive; / = not tested or not shown; [ ] = dose if it differs, or a comment. Calls come from the whole dose curve; as a rule, active = well fitted curve in the direction sought with a large enough effect; inconclusive = small, poorly fitted or top-dose-only effect, or another doubt; inactive = no such curve, though single readings can be large; an effect the other way counts as inactive or inconclusive. Unless noted, % is set by controls: 0 for no effect and ±100 for the full control effect; potency is the fitted concentration of half-maximal effect.

SMILES | Pf growth 96h | Pf growth 48h | HCV inh | AMA1-RON2 inh
CC(=O)Nc1ccc(S(=O)(=O)Nc2ccccc2C(=O)N2CCCCCC2)cc1 | -5% | -6% | 10% | -2%
COc1ccc(N2CCN(C(CNC(=O)c3cccc(Cl)c3)c3cccnc3)CC2)cc1 (stereo not drawn) | 1.9µM* | ? | ? | -12%
O=C(O)CC/C(=N\Nc1ccc([N+](=O)[O-])cc1S(=O)(=O)N1CCOCC1)c1cccs1 | ? | ? | -26% | 13%
COC(=O)c1c(NC(NC(=O)c2ccccc2)(C(F)(F)F)C(F)(F)F)sc2c1CCN(C)C2 | 2.3µM* | 8.3µM* | -17% | 40%
CC(=O)C1CCC2C3CCC4=CC(=O)CCC4(C)C3(F)C(O)CC12C (stereo not drawn) | / | / | -5% | -11%
CC(C)(C)c1ccc(-c2cn(-c3ccc(Br)cc3)c3[n+]2CCCS3)cc1 | ? | 2.6µM* | ? | 9%
CCOc1ccc(NC(=O)CN(C)CC(=O)NC2CCCc3ccccc32)cc1OCC (stereo not drawn) | -24% | ? | ? | 5%
Cc1ccc(NC(=O)C2(c3cccs3)CCOCC2)cc1C | ? | -16% | 24% | 6%
COc1ccc(CN2CCN(C(=O)c3ccc(S(=O)(=O)N4CCCCCC4)cc3)CC2)cc1 | ? | 10µM* | ? | -5%
CCOC(=O)C1CCCN(C(=O)CCCn2nnnc2CN2CCC(C)CC2)C1 (stereo not drawn) | ? | 6% | 17% | 11%
COc1ccc(Nc2cc(C)nc3ncnn23)cc1 | / | / | -5% | -9%
Cc1ccc(S(=O)(=O)N2CCOCC2)cc1C(=O)Nc1ccc(N2CCCCCC2)cc1 | ? | ? | 5µM* | ?
CC(O)(CS(=O)(=O)Cc1ccccc1)c1ccccc1 (stereo not drawn) | ? | -23%[0.00184 µM] | 14% | -9%
COc1ccc(C2CC(c3ccccc3)=NN2C(=O)c2cccs2)cc1 (stereo not drawn) | ? | ? | ? | 20%
O=C(CN1CCN(c2cccc(C(F)(F)F)c2)CC1)N(C1CCCC1)C1CCS(=O)(=O)C1 (stereo not drawn) | 8.3µM* | 15µM* | ? | 0%[11.6 µM]
CCOC(=O)c1sc(NC(=O)CN2C(=O)NC3(CCC(C)CC3)C2=O)c(C(=O)OCC)c1C (stereo not drawn) | -7% | ? | -6% | 0%
C=C(C)CNC(=S)N/N=C(\C)c1ccc(-n2ccnc2)cc1 | 5.9µM* | / | 1% | 14%
CCc1ccccc1NC(=O)C1CCCN(c2nccc(C)n2)C1 (stereo not drawn) | -1% | ? | 14% | -12%
Cc1cc(C)c(NC(=O)CCN2C(=O)c3ccccc3S2(=O)=O)c(C)c1 | 55% | 13% | -4% | 6%
c1ccc(CNc2c3c(nc4ncnn24)CCCC3)nc1 | 8.3µM* | 7% | 5% | 109%
CCOC(=O)C1CCCN(C(=O)c2cc(S(=O)(=O)N(C)C)ccc2N2CCCC2)C1 (stereo not drawn) | ? | 12% | 3% | -8%
N/C(Cc1ccc(Cl)cc1)=N\OC(=O)CCc1ccccc1 | / | / | / | 58%
CNS(=O)(=O)c1cccc(C(=O)OCC(=O)c2cc(C)n(-c3ccc4c(c3)OCO4)c2C)c1 | 5.2µM* | / | -24% | -11%
NC(=O)CC(NC(=O)Cc1ccc(Cl)cc1)c1ccc(NC2CC3CCC2C3)c([N+](=O)[O-])c1 (stereo not drawn) | -25% | -3% | 8% | -1%
COc1ccccc1N1CCN(C(=O)C(=O)c2cccc([N+](=O)[O-])c2)CC1 | / | / | / | -12%
CC12CC(NC(=O)N1c1ccc(C(=O)N3CCN(c4ccc(F)cc4)CC3)cc1)c1ccccc1O2 (stereo not drawn) | / | ? | -12% | 0%
O=C(COC(=O)CCS(=O)(=O)c1ccc(F)cc1)NC1CCCCC1 | -2% | -26% | 6% | 0%
COc1ccc(CN2CCN(Cc3cc(=O)oc4cc(C)ccc34)CC2)c(OC)c1OC | 9.3µM* | ? | ? | -8%
Cc1c(C(=O)OC(C)C)sc(NC(=O)C2CCCO2)c1C(=O)OC(C)C (stereo not drawn) | 9.3µM* | / | ? | 2%

Screening results from PubChem BioAssay.
